From PubChem BioAssay
FLuc counter: inhibits or activates purified firefly luciferase, miR-21 counter-screen; 6.9% of 360,000 active; Potency, µM (highest dose often 57.5 µM), without a hit: at the top dose activity change, negative = inhibition, hits mostly inhibitors; purified FLuc, Km substrates, luminescence inhibition; P08659;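 note: plate controls were vehicle for no effect and reference inhibitor for full effect; nearly all actives have a fitted effect of over 55% in size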
Target sequence (P08659 whole entry, looked up): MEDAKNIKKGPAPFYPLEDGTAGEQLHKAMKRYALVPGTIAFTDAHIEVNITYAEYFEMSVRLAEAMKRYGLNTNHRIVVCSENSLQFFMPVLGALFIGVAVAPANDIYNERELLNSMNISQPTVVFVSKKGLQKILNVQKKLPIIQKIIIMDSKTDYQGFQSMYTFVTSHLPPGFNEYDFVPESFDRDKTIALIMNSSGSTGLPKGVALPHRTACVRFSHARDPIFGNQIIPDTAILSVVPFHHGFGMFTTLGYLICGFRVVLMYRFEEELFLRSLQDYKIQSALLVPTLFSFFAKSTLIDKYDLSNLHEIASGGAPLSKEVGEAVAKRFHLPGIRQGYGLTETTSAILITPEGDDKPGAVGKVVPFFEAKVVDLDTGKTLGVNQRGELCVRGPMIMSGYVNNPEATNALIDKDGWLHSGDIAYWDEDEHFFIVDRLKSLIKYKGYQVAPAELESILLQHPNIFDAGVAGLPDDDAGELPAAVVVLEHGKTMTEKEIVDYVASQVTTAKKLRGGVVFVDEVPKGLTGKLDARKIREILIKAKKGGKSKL
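Biochemical qHTS of compounds, final roughly 60 µM downward over six points, against 10 nM purified firefly luciferase using Km concentrations of substrates (10 uM D-luciferin, 10 uM ATP) in Tris acetate pH 7.5 buffer; luminescence output.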
ELG1 DNA repair: blocks ELG1-dependent DNA repair in HEK293T cells. HEK293T ELG1-luciferase reporter, luminescence, 16 h; DNA damage induced by 5-fluorouridine. Potency, µM (highest dose often 46.1 µM), without a hit: at the highest dose activity change, negative = inhibition, usual class: inhibitors. 2.3% of 330,000 active; note: % is set by controls: 0 for no effect and ±100 for the full control effect; nearly all actives have a fitted effect of over 55% in size
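5-Fluorouridine DNA damage + compound/DMSO, 2,000 cells/well, 16 h, 37 °C/5% CO2. ONE-Glo, 30 min RT, luminescence. Readout = decrease in reporter signal.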
SMN2 splice up: increases expression of the SMN2 splice variant. HEK293 SMN2-luciferase splicing reporter, luminescence, 30-36 h. Potency, µM (titrated, usually from 46.1 µM), inactives show at the top dose activity change, positive = activation, usual class: activators. 2.8% of 210,000 active; note: % of control where 0% means no effect; nearly all actives have a fitted effect of over 55% in size
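qHTS luciferase splicing reporter: luminescence rises when SMN2 exon 7 is included in transfected HEK293 cells. Compound exposure lasted 30-36 h at 37C, with 4.5 mM final sodium butyrate as control, followed by a ONE-Glo read.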
NPC1 promoter act: activates the NPC1 promoter. 2.4% of 320,000 active. Potency, µM (titrated, usually from 9.22 µM), for the others: at the top dose activation, actives largely listed as activators. Huh7 NPC1 promoter luciferase reporter, 24 h; note: % of control where 0% means no effect; nearly all actives have a fitted effect of over 60% in size
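Luciferase expression driven by the NPC1 promoter was measured in stably transfected Huh7 cells after a 24 h compound incubation, using a luciferase reagent and a luminescence read.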
ELG1 genotoxic: induces genotoxicity in HEK293T cells with luciferase-tagged ELG1; HEK293T ELG1-luciferase reporter, luminescence, 16 h; Potency, µM (top dose mostly 46 µM), for inactives: top-dose activity change, positive = activation, most hits filed as activators; 1.3% of 330,000 active; note: % of control where 0% means no effect; nearly all actives have a fitted effect of over 60% in size
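Cells (2,000/well) expressing the ELG1-luciferase fusion are dosed by pin tool and kept 16 hr at 37 °C, 5% CO2. Signal comes from ONE-Glo luciferase reagent after 30 min at room temperature.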
Rab9 prom act: Rab9 promoter activation. Huh7 Rab9 promoter-luciferase reporter, luminescence, 24 h. Potency, µM (highest dose often 9.22 µM), without a hit: top-dose activation, negative = inhibition, actives largely listed as activators. 2.8% of 320,000 active. AID 485297; note: % of control where 0% means no effect; nearly all actives have a fitted effect of over 60% in size
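Rab9 promoter-driven luciferase in stably transfected Huh7 cells; 1500 cells/well rested 2 h, exposed to compound in DMSO for 24 h at 37 °C, 5% CO2. Luminescence read 10 min after adding luciferase reagent at ambient temperature.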
* hit, by the source's call; ? = inconclusive; nt = not tested or not shown; [ ] = remark or other dose. Hits are enriched below; roughly 9.2% of the tested compounds scored in any of these assays. Calls come from the whole dose curve; as a rule, active = well fitted curve in the direction sought with a large enough effect; inconclusive = small, poorly fitted or top-dose-only effect, or another doubt; inactive = no such curve, though single readings can be large; an effect the other way counts as inactive or inconclusive. Potency is the fitted concentration of half-maximal effect.

SMILES	FLuc counter	ELG1 DNA repair	SMN2 splice up	NPC1 promoter act	ELG1 genotoxic	Rab9 prom act
C[C@@]12C(=O)N(c3cccc(F)c3)C(=O)N1[C@@H]1c3ccccc3OC[C@@H]1[C@H]2c1ccccc1	nt	?	nt	nt	-7.6%	nt
O=C(c1cc(-c2ccc(Br)cc2)on1)N1CCOCC1	1.9µM*	?	nt	0.316µM*	3.66µM*	0.316µM*
CN(C)c1ccc(NC(=O)CCn2c(=S)oc3ccccc32)cc1	4.26µM*	11.7%	1.2%	12.7%	15.6%	16.7%
O=C(Nc1ccc2ccccc2c1)c1ccccc1O	0.301µM*	?	nt	3.98µM*	0.231µM*	3.55µM*
COc1ccc(/C=C/C(=O)OCC(=O)NC(=O)NC(C)(C)C)cc1	-9.8%	9.3%	-4.8%	-1.1%	2.3%	0.6%
CCc1ccc2oc(-c3ccc(NC(=O)c4cccc(Cl)c4Cl)cc3)nc2c1	-1.3%	nt	-28.1%	nt	nt	nt
Cc1cccc(NS(=O)(=O)c2ccc(-n3cccn3)cc2)c1C	0.3%	-22.8%	nt	-0.5%	-8.8%	-9.3%
COc1ccccc1NS(=O)(=O)c1cccc(NC(=O)c2cc3ccccc3oc2=O)c1	10.7µM*	?	14.1µM*	2.51µM*	23.1µM*	3.16µM*
CCOc1ccc2nc(N3C(=O)CNC3=S)sc2c1	0.849µM*	?	nt	0.708µM*	20.6µM*	0.562µM*
O=C(Cn1cnc2ccccc2c1=O)NCc1ccc2c(c1)OCO2	-2.7%	3.1%	-2.0%	1.5%	-0.4%	-7.4%
COc1ccccc1CC(=O)Nc1cc2oc3ccccc3c2cc1OC	-18.5%	-1.3%	-29.2%	2.5%	1.7%	2.7%
NC(=O)c1sc2nc(-c3cccs3)ccc2c1N	9.53µM*	?	nt	?	?	?
O=C(Nc1ccccc1N1CCOCC1)c1cccc(Oc2ccccc2)c1	21.3µM*	-9.9%	nt	-35.1%	-10.9%	5.7%
O=C(CCCN1C(=O)/C(=C/c2ccccc2Cl)SC1=S)NNC(=O)c1ccncc1	15.1µM*	?	nt	-13.2%	-9.3%	-13.6%
COc1ccc(C)cc1Nc1nc(-c2c[nH]c3ccccc23)cs1	?	9.6%	-9.5%	0.1%	1.6%	1.3%
COc1ccc(C(=O)COC(=O)CCNS(=O)(=O)c2ccccc2)c(OC)c1	-1.2%	2.8%	nt	-2.3%	1.9%	0.2%
COc1ccc(N2C(=O)CCC2(C#N)c2ccc(Br)cc2)cc1 (stereo not drawn)	1.2%	0.9%	-4.3%	0.8%	3.9%	-1.5%
O=C(NC1=NCCS1)c1csc2ccccc12	-26.7%[2.3 µM]	?	11.2µM*	2.24µM*	?	1.58µM*
COc1cccc(NC(=O)/C(C#N)=C/c2c(C)n(Cc3ccc(Cl)cc3)c3ccccc23)c1	6.7%	nt	-26.7%	nt	nt	nt
COc1ccc(-c2cnc(C)o2)cc1S(=O)(=O)Nc1ccc(C)c(F)c1	-1.7%	nt	nt	nt	nt	nt
Cc1ccc(NC(=O)CN(C)C(=S)NC2CC2)cc1	-2.4%	10.1%	8.6%	-3.8%	2.3%	5.1%
c1ccc(-n2cnc3cc(NCc4ccncc4)ccc32)cc1	23.9µM*	?	-96.1%	21.6%	1.3%	?
COc1ccc(Cl)cc1NC(=O)CN(C)C(=O)C12CC3CC(CC(Cl)(C3)C1)C2	1.5%	18.3µM*	nt	-2.0%	-6.2%	-10.2%
CC(C)c1nn2c(=O)cc(COC(=O)c3ccccc3Cl)nc2s1	16.9µM*	nt	nt	nt	nt	nt
O=C(Nc1ccccn1)c1ccc(S(=O)(=O)N2CCCCC2)cc1	13.5µM*	?	nt	?	9.2µM*	?
SMILES	FLuc counter	ELG1 DNA repair	SMN2 splice up	NPC1 promoter act	ELG1 genotoxic	Rab9 prom act
O=C(Nc1cccc(Cl)c1)Nc1ccc2c(c1)OCO2	6.75µM*	?	10µM*	2.51µM*	14.6%	1.58µM*
COc1ccc(Cl)cc1NC(=O)CN(C)C(=O)CCSc1ccc(C)cc1	19µM*	?	nt	0.8%	-0.4%	-7.7%
Cc1ccc(/C(N)=N/OC(=O)Cc2cccs2)cc1	9.53µM*	?	1.5%	?	?	?
CN(C)c1ccc(S(=O)(=O)N2CCC(Cc3ccccc3)CC2)cn1	nt	-17.1%	nt	nt	-1.5%	nt
CC(C)C(NC(=O)c1cccs1)C(=O)NC1=NCCS1 (stereo not drawn)	1.9%	0.4%	-1.8%	0.3%	4.0%	-8.2%
Cc1cc(O)c2c(C)c(CC(=O)NCc3ccccc3Cl)c(=O)oc2c1	-1.6%	nt	1.4%	nt	nt	nt
C=Cn1c(C(=O)O)ccc1-c1ccc(CC)cc1	21.3µM*	?	nt	6.7%	6.7%	0.0%
CC(C)COc1ccc(-c2cc(C(=O)NN)[nH]n2)cc1	?	?	?	?	16.2%	?
COc1ccc(C(=O)Nc2nc(CC(=O)NCCc3ccccc3OC)cs2)cc1	2.69µM*	?	nt	-5.9%	-6.5%	5.3%
CCc1ccc(NC(=O)c2ccc(C3SCC(=O)N3CCc3ccccc3)cc2)cc1 (stereo not drawn)	-11.6%	10.3µM*	-94.7%	2.2%	-12.1%	-13.0%
CCOc1ccc(OCc2ccc(C(=O)OCc3ccccn3)o2)cc1	?	?	8.91µM*	?	0.2%	0.891µM*
O=C1CCC(C(=O)Nc2ccc([N+](=O)[O-])cc2)N1 (stereo not drawn)	-0.1%	6.8%	nt	-1.2%	0.5%	1.1%
CC(=O)NNc1ncnc2c1cnn2-c1ccc(C)c(C)c1	?	?	22.2%	10.7%	?	20.2%
CCOC(=O)C1CCCN(c2oc(-c3ccc(OC)cc3)nc2C#N)C1 (stereo not drawn)	-3.1%	-4.3%	1.6%	-1.6%	1.4%	-2.9%
Oc1cccc(/C=N/NC(=S)Nc2cccnc2)c1O	?	20.8%	-82.4%	-0.5%	?	-1.5%
CC(C)(C)S(=O)(=O)/C(C#N)=N/Nc1ccc(C#N)cc1	?	18.3µM*	-44.3%	-0.2%	-13.0%	-3.0%
Cc1nnc(SCC(=O)Nc2ccccc2)c2ccccc12	16.9µM*	13.1%	nt	21.8%	-1.9%	12.8%
CCOc1ccc(C(=O)Nc2ccccc2N2CCOCC2)cc1	?	18.1%	-9.8%	-0.8%	6.6%	-2.4%
Cc1cc2nc(N)sc2cc1C	9.53µM*	nt	?	nt	nt	nt
CN(Cc1ccon1)C(=O)c1ccc2nc(Cc3cccc(Cl)c3)oc2c1	4.1%	12.5%	nt	5.5%	0.2%	-7.9%
O=C(Nc1ccncc1)c1cccs1	3.4%	?	13.7%	-1.0%	-0.7%	2.9%
Cc1ccc(Cl)cc1NC(=O)Nn1cnnc1	2.0%	6.3%	nt	0.1%	0.3%	3.6%
CCCCOC(=O)NS(=O)(=O)c1sc(CC(C)C)cc1-c1ccc(Cn2c(CC)nc3c(C)cc(C)nc32)cc1	-2.2%	13µM*	-5.3%	-29.9%[46.1 µM]	-3.4%	-43.1%[46.1 µM]
COc1cccc(C(=O)N/N=C/c2ccc(Oc3ccc([N+](=O)[O-])cn3)c(OC)c2)c1	-15.0%	-23.0%	-23.8%	2.7%	-4.2%	0.8%
Cc1cc2c(cc3c(SCc4ccccc4Cl)nnc(C)n32)o1	13.5µM*	nt	nt	nt	nt	nt
